Results from PubChem BioAssay (NCATS).
Inconclusive results are not listed. Active and inactive are the calls of the source. Calls come from the whole dose curve; as a rule, active = well fitted curve in the direction sought with a large enough effect; inconclusive = small, poorly fitted or top-dose-only effect, or another doubt; inactive = no such curve, though single readings can be large; an effect the other way counts as inactive or inconclusive.

Experiments:
[1] = biological target: Rap guanine nucleotide exchange factor 3 (Homo sapiens) (UniProt O95398); assay: Confirmatory qHTS for agonist of cAMP-regulated guanine nucleotide exchange factor 3 (EPAC1) (AID 1645881);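 note: EPAC1 catalysed release of BODIPY-GDP from Rap1B seen as fluorescence loss; 100% = effect of cAMP agonist control; nearly all actives have a fitted effect of over 75% in size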
Rap guanine nucleotide exchange factor 3 (Homo sapiens), sequence (O95398 whole entry, looked up): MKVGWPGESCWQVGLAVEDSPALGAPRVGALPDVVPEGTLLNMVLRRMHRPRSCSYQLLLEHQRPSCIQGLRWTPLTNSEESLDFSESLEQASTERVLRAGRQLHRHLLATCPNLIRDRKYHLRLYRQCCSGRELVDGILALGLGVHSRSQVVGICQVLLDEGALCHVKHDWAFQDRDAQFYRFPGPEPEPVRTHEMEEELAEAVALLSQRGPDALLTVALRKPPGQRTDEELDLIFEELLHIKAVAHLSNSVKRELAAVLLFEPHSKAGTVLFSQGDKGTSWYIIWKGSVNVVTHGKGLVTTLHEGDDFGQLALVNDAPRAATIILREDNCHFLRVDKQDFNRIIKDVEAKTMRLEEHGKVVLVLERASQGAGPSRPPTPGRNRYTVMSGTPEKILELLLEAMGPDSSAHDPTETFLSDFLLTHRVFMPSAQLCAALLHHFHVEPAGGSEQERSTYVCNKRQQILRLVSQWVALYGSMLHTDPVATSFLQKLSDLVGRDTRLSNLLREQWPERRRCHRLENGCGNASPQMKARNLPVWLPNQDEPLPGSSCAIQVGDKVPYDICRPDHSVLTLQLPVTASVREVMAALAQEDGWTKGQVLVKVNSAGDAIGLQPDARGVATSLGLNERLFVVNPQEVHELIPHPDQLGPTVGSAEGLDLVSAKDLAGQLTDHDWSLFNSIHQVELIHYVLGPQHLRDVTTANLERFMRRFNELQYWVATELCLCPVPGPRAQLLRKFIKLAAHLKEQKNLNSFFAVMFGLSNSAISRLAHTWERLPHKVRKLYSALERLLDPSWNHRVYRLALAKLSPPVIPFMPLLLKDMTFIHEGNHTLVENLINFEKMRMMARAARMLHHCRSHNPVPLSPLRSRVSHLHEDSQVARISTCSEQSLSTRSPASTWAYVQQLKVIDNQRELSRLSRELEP

[2] = biological target: Rap guanine nucleotide exchange factor 4 (Homo sapiens) (UniProt Q8WZA2); assay: Confirmatory qHTS for agonist of cAMP-regulated guanine nucleotide exchange factor 4 (EPAC2) (AID 1645884);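 note: nucleotide exchange releases bodipy-GDP from Rap1 and this lowers its fluorescence; % is set by controls: 0 for no effect and ±100 for the full control effect; nearly all actives have a fitted effect of over 65% in size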
Rap guanine nucleotide exchange factor 4 (Homo sapiens), sequence (Q8WZA2 whole entry, looked up): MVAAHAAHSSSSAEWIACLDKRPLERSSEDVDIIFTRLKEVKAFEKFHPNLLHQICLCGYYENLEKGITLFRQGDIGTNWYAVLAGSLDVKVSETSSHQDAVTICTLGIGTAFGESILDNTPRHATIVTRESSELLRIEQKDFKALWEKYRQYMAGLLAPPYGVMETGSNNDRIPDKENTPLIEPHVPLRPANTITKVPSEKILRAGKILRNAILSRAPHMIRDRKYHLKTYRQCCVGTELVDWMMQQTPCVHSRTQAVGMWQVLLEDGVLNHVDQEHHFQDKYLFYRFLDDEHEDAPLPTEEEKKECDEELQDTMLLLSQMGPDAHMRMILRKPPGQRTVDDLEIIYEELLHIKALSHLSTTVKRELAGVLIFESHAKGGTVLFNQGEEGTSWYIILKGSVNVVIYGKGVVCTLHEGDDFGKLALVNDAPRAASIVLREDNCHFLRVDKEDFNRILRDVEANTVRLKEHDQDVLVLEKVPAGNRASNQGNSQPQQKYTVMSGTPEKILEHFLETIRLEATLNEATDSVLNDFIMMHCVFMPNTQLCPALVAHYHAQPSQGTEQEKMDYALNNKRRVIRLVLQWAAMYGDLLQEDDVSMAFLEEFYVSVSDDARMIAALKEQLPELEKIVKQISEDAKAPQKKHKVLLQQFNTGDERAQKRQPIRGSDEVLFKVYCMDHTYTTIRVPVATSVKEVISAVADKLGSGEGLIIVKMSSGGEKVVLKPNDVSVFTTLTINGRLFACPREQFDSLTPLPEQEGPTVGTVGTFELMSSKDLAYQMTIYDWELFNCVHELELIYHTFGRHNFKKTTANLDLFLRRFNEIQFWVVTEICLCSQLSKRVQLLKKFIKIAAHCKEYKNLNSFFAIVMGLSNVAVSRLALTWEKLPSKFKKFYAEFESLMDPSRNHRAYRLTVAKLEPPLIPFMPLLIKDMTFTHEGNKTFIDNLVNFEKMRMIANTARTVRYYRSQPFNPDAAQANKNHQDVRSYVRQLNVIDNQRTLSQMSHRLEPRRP

[3] = biological target: Rap guanine nucleotide exchange factor 4 (Homo sapiens) (UniProt Q8WZA2); assay: Confirmatory qHTS for antagonist of cAMP-regulated guanine nucleotide exchange factor 4 (EPAC2) (AID 1645885); note: % is set by controls: 0 for no effect and ±100 for the full control effect; nearly all actives have a fitted effect of over 25% in size
[4] = biological target: Rap guanine nucleotide exchange factor 3 (Homo sapiens) (UniProt O95398); assay: Counterscreen qHTS for antagonist of cAMP-regulated guanine nucleotide exchange factor 3 (EPAC1) (AID 1645888);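 note: fluorescence loss as bound BODIPY-GDP is released from Rap1B; % of control where 0% means no effect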
In short: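 Rap1B-BODIPY-GDP 250 nM + GDP 50 uM; cpds 7-pt, final 9.74 nM–152 uM (activator mode) or from 7.32 nM upwards (inhibitor mode); RT; FI 480/540 nm at 5 and 30 min, then ± cAMP, reread.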

Cc1ccc(Nc2c(-c3ccccn3)nc3cccc(C)n23)cc1
inactive: Potency [1] | Potency [2] | Potency [3] | Potency [4]

O=C(c1ccc2c(c1)CCCC2)N1CCN(c2nc3ccc(F)cc3s2)CC1
inactive: Potency [1] | Potency [2] | Potency [3] | Potency [4]

NC(=O)c1c(NC(=O)CN2CCN(S(=O)(=O)c3ccccc3)CC2)sc2c1CCC2
inactive: Potency [1] | Potency [2] | Potency [3] | Potency [4]

O=C(O)CN1C(=O)/C(=C\C(Br)=C\c2ccccc2)SC1=S
inactive: Potency [1] | activation [2] 6.32% [at 17.1 µM, percent relative to cAMP agonist control] | Potency [3] | activity change, negative = inhibition [4] 0.657% [at 30.8 µM]

CC(=O)NC(C)(c1ccccc1)c1nc(-c2cccc(C(F)(F)F)c2)cs1 (stereo unspecified)
inactive: Potency [1] | Potency [2] | Potency [3] | Potency [4]

O=C(NCCc1ccccc1)c1ccc(Cn2c(SCc3cccc(F)c3)nc3cccnc32)cc1
inactive: Potency [1] | Potency [2] | Potency [3] | Potency [4]

Cn1c(=O)c2c(-c3ccccc3Br)n(Cc3ccccc3)cc2n(C)c1=O
inactive: Potency [1] | Potency [2] | Potency [3] | Potency [4]

Brc1cc2c(cc1CSc1ncccn1)OCO2
inactive: Potency [1] | activation [2] -6.54% [at 17.1 µM, percent relative to cAMP agonist control] | Potency [3] | activity change, negative = inhibition [4] -28.4% [at 30.8 µM]

O=C(CSc1nc(O)cc(=O)n1-c1ccccc1)Nc1nc2ccccc2s1
inactive: Potency [1] | Potency [2] | Potency [3] | Potency [4]

Cc1ccc(C(NC(=O)C2CCN(Cc3ccc(Cl)c(Cl)c3)CC2)c2ccccn2)cc1 (stereo unspecified)
inactive: Potency [1] | Potency [2] | Potency [3] | Potency [4]

c1cc(-c2cc3nc(NC4CCCCC4)ccn3n2)ccc1OCCN1CCOCC1
inactive: Potency [1] | Potency [2] | Potency [3] | Potency [4]

CC1=NN(c2ccccc2)C(=O)C1=Cc1ccccc1
inactive: Potency [1] | activation [2] -2.46% [at 17.1 µM, percent relative to cAMP agonist control] | Potency [3] | activity change, negative = inhibition [4] 42% [at 30.8 µM]

Cc1ccc(C(C)C)c(OCC(=O)NCC2(N3CCOCC3)CCCCC2)c1
inactive: Potency [1] | Potency [2] | Potency [3] | Potency [4]

O=C(N/N=C/c1c(O)ccc2ccccc12)c1[nH]ncc1Br
inactive: Potency [1] | Potency [2] | Potency [3] | Potency [4]
